For 13 molecules, growth results are on record in PubChem BioAssay (NCI).

SMILES strings stand for the structures. This is part of a sample that, as a whole, favours compounds with a hit. Of some 83,000 tested, about 20% had one in any assay.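 The endpoint reported here, percent growth, reads 100 for growth as untreated, 0 for no net growth and -100 for all cells dead.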 Values without a mark were called inactive. Calls of active or inactive are those of the source. The calls were made as follows: active = growth percent below 10; inactive = the rest.

The experiment relates to MALME-3M melanoma. As to the kind of experiment: NCI-60 one-dose screen, 48 h (100 = growth as untreated, 0 = no growth, -100 = all killed). The note with it: 10 µM.
With `CCOC(=O)c1sc2ncnc(Nc3ccc4c(cnn4C(=O)Nc4ccccc4)c3)c2c1C`, the growth was 32.7%.

With `CCOC(=O)c1cc(C(=O)c2ccc(Cl)cc2)n2ccc(-c3cc[n+](CC(=O)c4ccc(OC)cc4)cc3)cc12`, the growth was 99.6%.

For `CC(CN(C)C)Oc1ccc(OC(C)CN(C)C)c2c1C(=O)c1ccccc1C2=O` (stereo not drawn), the growth was 67.6%.

Turning to `N#Cc1c(-c2ccc(Cl)cc2)n(O)c2ccccc12`, the growth was 6.37% (active).

For `C=CCN(CC=C)C(=O)[C@H](CC)[C@@H]1CC[C@@H](C)[C@@H]([C@H](C)[C@@H](O)[C@@H](C)C(=O)[C@H](CC)C2O[C@]3(C=CC(=O)[C@]4(CC[C@@](C)([C@H]5CC[C@](O)(CC)[C@H](C)O5)O4)O3)[C@H](C)C[C@@H]2C)O1` (stereo partly drawn), the growth was -25.1% (active).

Regarding `COc1cc(C2C(C#N)=C(N)Oc3cc(O)ccc32)cc(OC)c1OC` (stereo not drawn), the growth is 43.5%.

`O=C(CI)OCC(COC(=O)CI)OC(=O)CI`: the growth is 24.3%.

In the case of `Cc1ccc(C(=O)C2C(=O)C3CCC2C3)cc1` (stereo not drawn), the growth is 121%.

Turning to `CCc1ccc(C2=NN(c3ccc(S(C)(=O)=O)cc3)C(=O)CC2)cc1`, the growth is 38.8%.

On to `CC(C)(C)c1ccc(S(=O)(=O)Oc2ccc(NC(=O)C3CCCCC3)cc2)cc1`, for which the growth was 78.9%.

For the molecule `N#CC1=CC2CN(Cc3ccccc3)C1C1C(=O)N(c3ccccc3)C(=O)C21` (stereo not drawn), the growth is 111%.

On to `CN(C)CCCOc1ccccc1NC1=C(Cl)C(=O)C(Nc2ccccc2OCCCN(C)C)=C(Cl)C1=O`, for which the growth was -77.6% (active).

With `CCOC(=O)c1cc(C(=O)c2cc(OC)c(OC)c(OC)c2)n2c1ccc1c3cccnc3ccc12`, the growth was 79.3%.
